# Measured values as given in PubChem BioAssay (EPA / NIEHS).
# Inconclusive results are not listed. The source made the active and inactive calls. How the source made its calls: active means hit-call score of the fitted dose curve at least 0.9, where 1 is the maximum; inconclusive means response in the unintended direction; inactive means score below 0.9.
# Molecular target: human Peroxisome Proliferator-activated Receptor alpha (PPARa), PPARA (gene 5465) (UniProt Q07869)
# Experiment: ATG_PPARa_TRANS: Attagene TRANS-FACTORIAL HepG2 Assay for human Peroxisome Proliferator-activated Receptor alpha (PPARa) (AID 2283001);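 on AC50: potency for gain of reporter signal over DMSO so agonist or activator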
# Method in brief: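 Read-out is fluorescence of reporter cDNA fragments resolved by capillary electrophoresis after RT-PCR. Human HepG2 liver cells carried transfected PPARa-Gal4 chimera and GAL4-UAS reporter units, treated 24 h; activity scored as increase over DMSO.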
# Sequence of human Peroxisome Proliferator-activated Receptor alpha (PPARa), PPARA (gene 5465) (Q07869 whole entry, looked up): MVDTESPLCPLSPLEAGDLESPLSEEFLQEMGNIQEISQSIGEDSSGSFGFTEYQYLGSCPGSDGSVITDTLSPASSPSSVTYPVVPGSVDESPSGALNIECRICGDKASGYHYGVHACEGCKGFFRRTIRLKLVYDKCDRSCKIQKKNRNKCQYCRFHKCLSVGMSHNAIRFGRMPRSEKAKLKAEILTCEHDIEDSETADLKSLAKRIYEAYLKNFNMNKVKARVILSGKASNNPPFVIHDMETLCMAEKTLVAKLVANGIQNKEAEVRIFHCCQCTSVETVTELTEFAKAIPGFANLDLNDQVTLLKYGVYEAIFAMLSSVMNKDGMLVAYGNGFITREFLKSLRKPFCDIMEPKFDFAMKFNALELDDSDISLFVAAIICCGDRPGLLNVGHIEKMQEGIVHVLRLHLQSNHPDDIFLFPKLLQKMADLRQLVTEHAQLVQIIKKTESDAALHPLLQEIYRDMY
Compound,outcome,AC50
C[Si]1(C)O[Si](C)(C)O[Si](C)(C)O1,inactive,
CC(C)(C)CC(C)(C)c1ccc(OCCOCC[N+](C)(C)Cc2ccccc2)cc1,,14.4 µM (active)
O=CN1CCOCC1,inactive,
CCCCCCC(CO)CCCC (stereo not given),inactive,
O=C1OC2(c3ccccc31)c1ccc(O)c(Br)c1Oc1c2ccc(O)c1Br,inactive,
CCCCCC(=O)CC,inactive,
COc1ccc(COC(C)=O)cc1,inactive,
O=[N+]([O-])c1ccc(O)cc1C(F)(F)F,inactive,
CCC(C)c1cc([N+](=O)[O-])cc([N+](=O)[O-])c1OC(=O)OC(C)C (stereo not given),inactive,
[O-]n1ccccc1=S.[O-]n1ccccc1=S.[Zn+2],inactive,
CCc1ccc(O)cc1,inactive,
NCCNc1cccc2ccccc12,,150 µM (active)
CCc1cc(Cc2cc(CC)cc(C(C)(C)C)c2O)c(O)c(C(C)(C)C)c1,,51.9 µM (active)
COc1cc(Cl)c(OC)cc1N,inactive,
CCCCCC(C=O)=Cc1ccccc1,,27.5 µM (active)
CCCCCCCCCCCCCC(=O)OCC(O)CO (stereo not given),inactive,
CCCCC(CC)COC(C)=O (stereo not given),inactive,
CCCCCCCC/C=C\CCCCCCCC(=O)OCC,,45.1 µM (active)
Nc1ccc2cc(S(=O)(=O)O)cc(O)c2c1N=Nc1ccccc1C(F)(F)F,inactive,

Compound,outcome,AC50
c1ccc2cc(Nc3ccc(Nc4ccc5ccccc5c4)cc3)ccc2c1,inactive,
NC(=S)NNC(N)=S,inactive,
Nc1ccc(N)c2c1C(=O)c1ccccc1C2=O,inactive,
CCCCN(CCCC)C(=O)N(CCCC)CCCC,inactive,
CCCCCCC(O)CCCCCCCCCCC(=O)O (stereo not given),,5.01 µM (active)
IC(I)I,inactive,
CN(C)C(=S)SC(=S)N(C)C,inactive,
C=C(C)C(=O)OCCOCCOCCOCCOC(=O)C(=C)C,inactive,
CC(C=O)Cc1ccc(C(C)(C)C)cc1 (stereo not given),,40.7 µM (active)
c1ccc(Oc2ccccc2)cc1,inactive,
O=C(O)c1ccc(O)cc1,inactive,
CCCCCCCCCCCC(=O)OC[C@@H](O)[C@H]1OC[C@H](O)[C@H]1O,inactive,
CCCCCCCCCCCCCCCC(=O)OC/C=C(C)/C=C/C=C(C)/C=C/C1=C(C)CCCC1(C)C,inactive,
Cc1ccc(S(=O)(=O)Oc2ccc(N=Nc3ccc(-c4ccc(N=Nc5c(O)ccc6cc(S(=O)(=O)O)cc(S(=O)(=O)O)c56)c(C)c4)cc3C)cc2)cc1,inactive,
c1ccc(CCc2ccccc2)cc1,inactive,
COc1ccc(OC)c(N=Nc2c(O)ccc3ccccc23)c1,inactive,
COC(C)(C)CCO,inactive,
C=CC(=O)OCCC#N,inactive,
CCCCCCOC(=O)C(C)C,inactive,

# Molecular target: human Peroxisome Proliferator-activated Receptor delta (PPARd), PPARD (gene 5467) (UniProt Q03181)
# Experiment: ATG_PPARd_TRANS: Attagene TRANS-FACTORIAL HepG2 Assay for human Peroxisome Proliferator-activated Receptor delta (PPARd) (AID 2283002)
# Method in brief: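 Cell-based TRANS reporter: HepG2, transient MRTU transfection, 24 h exposure. Readout = reporter mRNA (RT-PCR/CE, 6-FAM). Gain-of-signal fit vs DMSO control.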
# Sequence of human Peroxisome Proliferator-activated Receptor delta (PPARd), PPARD (gene 5467) (Q03181 whole entry, looked up): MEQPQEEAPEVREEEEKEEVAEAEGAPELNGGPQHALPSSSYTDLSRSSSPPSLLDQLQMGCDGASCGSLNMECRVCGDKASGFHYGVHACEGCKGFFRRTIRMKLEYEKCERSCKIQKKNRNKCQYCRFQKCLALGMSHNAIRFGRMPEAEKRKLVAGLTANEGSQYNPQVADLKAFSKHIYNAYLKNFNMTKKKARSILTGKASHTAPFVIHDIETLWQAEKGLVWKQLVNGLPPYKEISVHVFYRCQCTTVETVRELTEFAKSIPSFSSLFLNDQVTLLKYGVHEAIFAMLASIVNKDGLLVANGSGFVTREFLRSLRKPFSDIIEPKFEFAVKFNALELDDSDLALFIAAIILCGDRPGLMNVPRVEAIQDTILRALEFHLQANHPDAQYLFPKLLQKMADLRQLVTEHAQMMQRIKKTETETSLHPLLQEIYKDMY
Compound,outcome,AC50
C[Si]1(C)O[Si](C)(C)O[Si](C)(C)O1,inactive,
CC(C)(C)CC(C)(C)c1ccc(OCCOCC[N+](C)(C)Cc2ccccc2)cc1,inactive,
O=CN1CCOCC1,inactive,
CCCCCCC(CO)CCCC (stereo not given),inactive,
O=C1OC2(c3ccccc31)c1ccc(O)c(Br)c1Oc1c2ccc(O)c1Br,inactive,
CCCCCC(=O)CC,inactive,
COc1ccc(COC(C)=O)cc1,inactive,
O=[N+]([O-])c1ccc(O)cc1C(F)(F)F,inactive,
CCC(C)c1cc([N+](=O)[O-])cc([N+](=O)[O-])c1OC(=O)OC(C)C (stereo not given),inactive,
[O-]n1ccccc1=S.[O-]n1ccccc1=S.[Zn+2],inactive,
CCc1ccc(O)cc1,inactive,
NCCNc1cccc2ccccc12,inactive,
CCc1cc(Cc2cc(CC)cc(C(C)(C)C)c2O)c(O)c(C(C)(C)C)c1,inactive,
COc1cc(Cl)c(OC)cc1N,inactive,
CCCCCC(C=O)=Cc1ccccc1,inactive,
CCCCCCCCCCCCCC(=O)OCC(O)CO (stereo not given),inactive,
CCCCC(CC)COC(C)=O (stereo not given),inactive,
CCCCCCCC/C=C\CCCCCCCC(=O)OCC,inactive,
Nc1ccc2cc(S(=O)(=O)O)cc(O)c2c1N=Nc1ccccc1C(F)(F)F,inactive,

Compound,outcome,AC50
c1ccc2cc(Nc3ccc(Nc4ccc5ccccc5c4)cc3)ccc2c1,inactive,
NC(=S)NNC(N)=S,inactive,
Nc1ccc(N)c2c1C(=O)c1ccccc1C2=O,inactive,
CCCCN(CCCC)C(=O)N(CCCC)CCCC,inactive,
CCCCCCC(O)CCCCCCCCCCC(=O)O (stereo not given),,12.1 µM (active)
IC(I)I,inactive,
CN(C)C(=S)SC(=S)N(C)C,inactive,
C=C(C)C(=O)OCCOCCOCCOCCOC(=O)C(=C)C,inactive,
CC(C=O)Cc1ccc(C(C)(C)C)cc1 (stereo not given),inactive,
c1ccc(Oc2ccccc2)cc1,inactive,
O=C(O)c1ccc(O)cc1,inactive,
CCCCCCCCCCCC(=O)OC[C@@H](O)[C@H]1OC[C@H](O)[C@H]1O,inactive,
CCCCCCCCCCCCCCCC(=O)OC/C=C(C)/C=C/C=C(C)/C=C/C1=C(C)CCCC1(C)C,inactive,
Cc1ccc(S(=O)(=O)Oc2ccc(N=Nc3ccc(-c4ccc(N=Nc5c(O)ccc6cc(S(=O)(=O)O)cc(S(=O)(=O)O)c56)c(C)c4)cc3C)cc2)cc1,inactive,
c1ccc(CCc2ccccc2)cc1,inactive,
COc1ccc(OC)c(N=Nc2c(O)ccc3ccccc23)c1,inactive,
COC(C)(C)CCO,inactive,
C=CC(=O)OCCC#N,inactive,
